Hsp70 activator – transcriptional activators of Hsp70; actives 0.04% (n = 200,000); activation, % at 10 µM; HeLa Hsp70 promoter luciferase reporter, luminescence; scaled: vehicle 0, proteasome-inhibitor control 100%; AID 1203;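 active = activation above the mean across all tested compounds plus 3 SD, cutoff set per campaign, cut at about 5.5% in these data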;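 also: 100% = MG132 at 30 µM as the positive control and 0% = DMSO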
APP 5'UTR act – activates APP 5'UTR luciferase reporter; SH-SY5Y APP 5'UTR luciferase reporter, luminescence; zero percent = DMSO vehicle wells; activation, % at 2 µM; actives 1% (n = 190,000); AID 1276;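 active = activation above a set limit, based on mean plus 3 SD of controls, cut at about 140% in these data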
APP 5UTR inh – APP translation inhibition | actives 0.82% (n = 190,000) | AID 1285 | inhibition, % at 2 µM | SH-SY5Y APP 5'UTR-luciferase reporter, luminescence;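 active = inhibition above a set limit, derived from the sample mean plus 3 SD, cut at about 45% in these data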
STAT1 act – increases IFN-gamma driven STAT1 reporter signal | NIH 3T3 STAT1-luciferase reporter, luminescence; 100% = IFN-gamma alone, no compound | actives 2.6% (n = 200,000) | activation (% of control), % at 5.5 µM | AID 932;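 active = activation above the screen-wide mean activation plus 3 SD, cut at about 130% in these data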;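 also: raw ratio to IFN-gamma control signal so 100% means no change and 0% no light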
Wee1 degr inh – blocks degradation of human Wee1 kinase | HeLa Luc-Wee1K328M stability, luciferase luminescence; 100% = proteasome inhibitor MG132 effect | reporter increase, % at 5 µM | P30291 | actives 1.2% (n = 220,000);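 active = activation above the mean of all tested compounds plus 3 SD, set per screening run, cut at about 8.8% in these data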;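 also: cells exposed to compound for 20 h before luminescence read; 0% = DMSO alone and 100% = MG132 at 30 µM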
Target sequence (P30291 whole entry K328M): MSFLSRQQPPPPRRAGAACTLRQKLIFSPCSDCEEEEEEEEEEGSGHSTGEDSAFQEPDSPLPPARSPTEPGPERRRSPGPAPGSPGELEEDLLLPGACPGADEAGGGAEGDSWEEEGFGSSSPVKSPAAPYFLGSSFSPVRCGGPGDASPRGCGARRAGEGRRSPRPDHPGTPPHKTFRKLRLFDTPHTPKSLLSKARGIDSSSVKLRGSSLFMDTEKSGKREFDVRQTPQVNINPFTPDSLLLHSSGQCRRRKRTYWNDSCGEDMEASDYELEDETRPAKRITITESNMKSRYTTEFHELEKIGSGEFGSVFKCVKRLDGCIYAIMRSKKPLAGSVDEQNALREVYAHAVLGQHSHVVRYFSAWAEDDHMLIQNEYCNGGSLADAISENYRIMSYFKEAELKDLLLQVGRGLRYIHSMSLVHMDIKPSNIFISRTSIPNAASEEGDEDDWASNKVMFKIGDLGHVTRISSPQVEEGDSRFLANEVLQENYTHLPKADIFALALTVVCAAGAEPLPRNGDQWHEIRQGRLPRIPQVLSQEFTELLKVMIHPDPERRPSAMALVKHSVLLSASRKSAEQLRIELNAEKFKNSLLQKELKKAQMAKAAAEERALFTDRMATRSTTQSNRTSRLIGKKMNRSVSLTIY
NF-kB expr up – compounds increasing NF-kB expression in human neuronal cells. fold change at 12.5 µM. actives 1.6% (n = 190,000). NF-kB reporter expression; hits give high values; in the data active = fold change above about 3.3
STAT1 act conf – confirmation of STAT1 signaling activators; activation (% of control), % at 5.7 µM; shares compounds with STAT1 act; NIH 3T3 STAT1-luciferase reporter, IFN-gamma potentiation, luminescence; 100% = IFN-gamma EC80 alone, no compound; actives 97% (n = 1,200);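 active = activation above a set limit carried over from the earlier primary STAT1 screen, cut at about 140% in these data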;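 also: simple ratio to median IFN-gamma plus DMSO wells so 0% means no light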
NFkB act STAT1ct – NF-kappaB activation in STAT1 activator counter-screen; AID 1306; HEK293T NF-kB luciferase reporter, TNF-alpha stimulated, luminescence; 100% = TNF-alpha with vehicle only; actives 43% (n = 1,200); shares compounds with STAT1 act; activation (% of control), % at 5.7 µM;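 active = activation above the mean of solvent-only control wells plus 3 SD, set per campaign, cut at about 130% in these data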;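 also: TNF-alpha given at a submaximal dose yielding about 80% of full reporter signal; values are well signal over median control so 100% means no change and 0% no light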
STAT3 act STAT1c – counter-screen for STAT1 activators: human STAT3 activation | shares compounds with STAT1 act | U3A cells STAT3-luciferase reporter, IL-6, luminescence; cells lack STAT1; 100 = IL-6 alone, no compound effect | activation (% of control), % at 5.7 µM | actives 46% (n = 1,200);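 active = activation above the solvent-only control well mean plus 3 SD, set per plate batch, cut at about 110% in these data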;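 also: 0% = no luminescence and 100% = median IL-6 plus DMSO wells; higher means more STAT3 reporter activation so hits are non-selective activators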
* hit, by the source's call; x = no result shown. An excerpt weighted towards active compounds, which were near 4.8% of everything screened.

SMILES	Hsp70 activator	APP 5'UTR act	APP 5UTR inh	STAT1 act	Wee1 degr inh	NF-kB expr up	STAT1 act conf	NFkB act STAT1ct	STAT3 act STAT1c
Cc1ccc(-n2ncc3c(NCc4ccco4)ncnc32)cc1C	0	129	-129	154*	3	4.7*	181*	140*	106
CC(C)c1ccc(NC(=O)c2snc3ccc(Cl)cc23)cc1	0	120	-120	158*	2	2.3	194*	126	139*
CCN(CC)CCNC(=O)/C(=N\O)c1ccccn1	1	19	-19	95	-2	1.3	x	x	x
O=[N+]([O-])c1ccc(F)cc1OCc1nc(-c2cccs2)no1	0	156*	-156	172*	2	6.4*	203*	145*	120*
COc1ccccc1/C=C/C(=O)Nc1ccc2c(c1)OCCO2	0	134	-134	179*	2	8.4*	238*	124	105
Cc1ccc(N/C=C(/C#N)c2ccsc2)cc1C	0	105	-105	193*	1	5.2*	235*	156*	125*
C=CCNC(=S)NNC(=O)COc1ccc2cc(Br)ccc2c1	0	66	-66	152*	-2	3.4*	152*	125	104
N#CCc1ccc(NC(=O)/C=C/c2ccc([N+](=O)[O-])o2)cc1	2	-56	56*	312*	9.3*	1.2	130*	155*	102
Cc1ccc(-c2cc3c(N=O)c4ccccc4c-3n[nH]2)cc1	0	6	-6	69	-3	0.63	x	x	x
CCOc1ccc(OCCSc2nc3ccccc3[nH]2)cc1	0	3	-3	90	-1	1.1	x	x	x
COc1ccc(C2=NN(S(C)(=O)=O)C(c3ccc4nccnc4c3)C2)cc1 (centres undefined)	0	41	-41	136*	0	2.2	x	x	x
Cc1cc(C(=O)NCCC2=CCCCC2)c(C)o1	0	136*	-136	155*	1	2.3	181*	120	110
CCN1/C(=C/C=C/C=C/c2sc3ccccc3[n+]2CC)Sc2ccccc21	0	-82	82*	75	2	0.35	x	x	x
Cc1c(-c2nc(N)nc(Nc3ccccc3F)n2)oc2ccccc12	0	176*	-176	198*	4	5.8*	232*	141*	114*
Cc1cnc(C(=O)Nc2ccc(F)c(F)c2)cn1	0	6	-6	118	-2	2.2	x	x	x
O/N=C/c1ccc(OCc2ccccc2)c(Br)c1	0	131	-131	162*	4	6.7*	188*	132	123*
COc1ccc(/C=N/NC(=O)c2[nH]c3ccc(Br)cc3c2-c2ccccc2)c(C(=O)O)c1OC	x	x	x	x	0	x	x	x	x
N#C/C(=C/c1ccco1)C(N)=S	x	x	x	x	1	x	x	x	x
O=C(Nc1cccc(S(=O)(=O)N2CCCCCC2)c1)c1ccc2ccccc2n1	0	20	-20	100	0	1.1	x	x	x
Cc1cc(NC(=O)c2n[nH]c(=O)c3ccccc23)ccc1Br	x	x	x	x	4	x	x	x	x
O/N=C/c1cc(Cl)ccc1OCc1ccccc1Cl	0	-10	10	97	0	0.95	x	x	x
O=C(Nc1nc2ccccc2s1)c1ccc(N2CCCCC2)c([N+](=O)[O-])c1	0	116	-116	166*	3	2.5	197*	118	100
CC1CCc2nn(CC(=O)NCCCN3CCCCC3)cc2C1 (centres undefined)	x	-5	5	x	x	1.6	x	x	x
Cc1ccc2nc(NC(=O)c3ccc(OCC4CCCO4)cc3)sc2c1 (centres undefined)	0	37	-37	158*	1	1.3	148*	116	91
CNc1nc(-c2c[nH]c3ccccc23)cs1	0	-7	7	95	1	0.6	x	x	x
SMILES	Hsp70 activator	APP 5'UTR act	APP 5UTR inh	STAT1 act	Wee1 degr inh	NF-kB expr up	STAT1 act conf	NFkB act STAT1ct	STAT3 act STAT1c
O=C(Cc1cccs1)N/N=C/C=C/c1ccccc1	1	34	-34	118	7	1.4	x	x	x
Cc1ccc2cc3c(N)c(C(=O)N4CCOCC4)sc3nc2c1	1	178*	-178	156*	3	1.6	117	104	111*
O=c1c(Cl)c(NCCCO)cnn1-c1nc2ccccc2[nH]1	1	2	-2	110	1	2.7	x	x	x
C/C(=N\NC(=O)c1nn(C)c(C)c1Br)c1ccc(NC(=O)c2ccoc2C)cc1	0	57	-57	179*	1	1.2	119	115	89
O=C(CSC1=NCCS1)N1CCc2ccccc21	0	85	-85	127	1	3.5*	x	x	x
COc1cc(SC)ccc1C(=O)Nc1ccc(C)cc1C	0	116	-116	153*	4	4*	189*	131	106
O=C(NCc1ccccn1)c1cc(-c2ccc(-c3ccccc3)cc2)nc2ccccc12	0	107	-107	156*	6	1.9	199*	107	148*
N#CCCN1CCN(C(=O)c2c(N)no[n+]2[O-])CC1	0	-13	13	106	-1	1.1	x	x	x
COc1cccc(NC(=O)CSc2nnc(-c3ccc(C)cc3)o2)c1	0	217*	-217	101	4	2.4	x	x	x
COc1cc(SC)ccc1C(=O)NCCc1ccccc1	0	85	-85	161*	5	3.5*	169*	123	144*
COc1ccc(-c2cc(C(=O)N3CCN(c4ccccc4)CC3)c3ccccc3n2)cc1OC	0	8	-8	107	-1	0.63	x	x	x
CN(Cc1ccccc1)CC(O)COc1ccc(CNCCc2cccnc2)cc1 (centres undefined)	0	7	-7	102	1	0.85	x	x	x
Cc1ccc(NC(=O)c2ccc(OC(=O)COc3ccc(Cl)cc3C)cc2)cc1	0	88	-88	159*	6	1.4	167*	128	119*
O=C(COc1ccc(Cl)cc1[N+](=O)[O-])NC1CCCCC1	0	114	-114	160*	9	x	167*	121	111*
